“And” between values parts separate entries of the source, which are not always exact repeats. Equal values may be shown once. Hit rate of the full screen: of about 360,000 compounds, about 7,300 (2%) were called active. The list comes from a sample in which actives are over-represented; it also holds similar structures and randomly drawn compounds. Values without a mark were called inactive. No stated cut-off is given here; in the data, active means inhibition above about 50%; inactive means the rest.

As usually defined, the inhibition is the change of the read-out against control, counted positive when it falls.

A short description of the assay: inhibitors of TWEAK-Fn14 signaling, primary screen, luciferase reporter cells, uHTS (AID 1159606). The conditions noted are these: TWEAK-stimulated Fn14 reporter cells, luciferase luminescence, 8 h; at 10 µM; active compounds read high. In general terms: In a reporter assay the amount or activity of a reporter protein is the signal.
On to `COc1cc(C(F)(F)F)nc2c(Br)c(C(C)(C)C)nn12`, for which the inhibition was 15.2%.

As to `CCOc1ccc(NC(=O)c2ccc(NC(=O)CN3C(=O)C(=O)N(CC(C)C)C3=O)cc2)cc1`, the inhibition was -46.8%.

On to `COc1cc(NC(=O)c2ccccc2NS(=O)(=O)c2ccc(Cl)s2)cc(OC)c1`, for which the inhibition is 72.6% (active).

With `COc1cc(NC(=O)COC(=O)CSc2ccc3ccccc3c2)c(C)cc1[N+](=O)[O-]`, the inhibition was 2.69%.

Regarding `CCN(CC)CCn1c(=S)[nH]c2ncccc2c1=O`, the inhibition was 11.7%.

Regarding `Cc1cccc(N2C(=O)c3ccc(C(=O)Nc4cccc(C(=O)O)c4)cc3C2=O)c1`, the inhibition is 8.83%.

`COC(=O)C1=C(C(=O)OC)[C@@H]2N(C)c3ccccc3[C@@]23C[C@@H](C(=O)OC)N(C(C)=O)C3=N1`: the inhibition is -3.56%.

As for `CC1Cc2[nH][nH]c(=O)c2C(C2CC2)O1` (stereo not given), the inhibition was 4.07%.

For `O=C(CSc1nnnn1-c1ccc(O)cc1)c1ccc(F)cc1`, the inhibition is -10.2%.

As to `O=C1c2ccccc2C(c2nc3ccccc3[nH]2)N1c1ccccc1` (stereo not given), the inhibition was 20.9%.

`CC(C)(CCl)C(=O)Nc1ccc(Sc2ccc(F)cc2)cc1`: the inhibition is 60.9% (active).

As to `Oc1c(Cl)cc(Cl)c(Cl)c1Cc1c(O)c(Cl)cc(Cl)c1Cl`, the inhibition was 64% (active).

As to `Cc1ccc(Cc2c(-c3ccccc3)nc3ccc(Cl)cn23)cc1`, the inhibition is -20.8%.

For the compound `O=C(NCCCO)c1cc2c([nH]c3ccccc32)c(-c2ccc(F)cc2)n1`, the inhibition is 54.8% (active).

For the compound `COc1ccc(-c2c(C)cc3oc(=O)cc(-c4ccccc4)c3c2C)cc1OC`, the inhibition was -10.1%.

With `Cc1ccc(-c2cnc(C(O)c3cc(Cl)cc(Cl)c3)[nH]2)cc1` (stereo not given), the inhibition was -5.74%.

For the compound `CC1(C(=O)NS(=O)(=O)c2cccc(F)c2)CCN1C(=O)c1cccc2ccccc12` (stereo not given), the inhibition was -20.6%.

As to `O=C1/C(=C\c2ccccc2Cl)SC(=S)N1CCC(=O)N1CCCc2ccccc21`, the inhibition is 3.74%.

Turning to `O=C(OCC(=O)N1CCCCCC1)c1ccc(Br)c(S(=O)(=O)N2CCOCC2)c1`, the inhibition was -3.85%.

Consider `CC(=O)N1CCC(C(=O)Nc2nc(-c3ccccc3)ns2)CC1`, for which the inhibition was 14.9%.

`Cc1ccc(-c2nc3ccc(Br)cn3c2Cc2ccccc2C(F)(F)F)cc1`: the inhibition was 5.76%.

With `COc1ccc(C2OC(CCc3ccccc3)Cc3[nH]c(=S)[nH]c(=O)c32)cc1` (stereo not given), the inhibition is -31.7%.

As for `O=C(NCc1ccc(F)cc1F)[C@@H]1CCCN1C(=O)[C@@H]1CCCN1C(=O)c1cccc(Cl)c1`, the inhibition was 22.6%.

As to `CN1CCN(c2ccc([N+](=O)[O-])c(Sc3nc4ccccc4[nH]3)c2)CC1`, the inhibition is 17%.

As to `CNC[C@H]1OCc2cnnn2CCCC(=O)N([C@H](C)CO)C[C@@H]1C`, the inhibition was -13.2%.

`COc1ccccc1NC(=O)Nc1nnc(Cc2ccc(F)cc2)s1`: the inhibition was -26.6%.

Turning to `Cn1nccc1C(=O)NC1CCCc2c1cnn2-c1ccc(F)cc1F` (stereo not given), the inhibition is 18.5%.

Turning to `O=C(NC1CC1)c1cccc(Br)c1`, the inhibition is 84.3% (active).

On to `COc1ccc(C(=O)OCC(=O)Nc2cccc(C(C)=O)c2)cc1OC`, for which the inhibition was 11.4%.

As to `O=C(CSc1nnc(-c2cnccn2)n1Cc1ccco1)c1ccc(Cl)c(Cl)c1`, the inhibition was -5.31%.

Turning to `COc1ccc(-c2cn[nH]c2-c2ccc(OC)cc2)cc1`, the inhibition was 80.3% (active).

For `CC(C)Sc1ncnc2c1cnn2-c1ccccc1`, the inhibition is 15.4%.

For the compound `CC(=O)c1cccc(NC(=S)N2CCN(S(C)(=O)=O)CC2)c1`, the inhibition was -22.1%.

Consider `CCOc1ccc(NC(=O)CN(C)CC(=O)Nc2cccc(Cl)c2C)cc1OCC`, for which the inhibition is 5.07%.

Consider `c1cc(-c2ccc3[nH]ccc3c2)n2ccnc2c1`, for which the inhibition is -2.85%.

Take `O=C(Nc1ccccc1)N1CCN(C2c3ccccc3-c3ccccc32)CC1`: the inhibition was -2.27%.

On to `O=C(CC1SC(N2CCCC2)=NC1=O)Nc1ccc(C(=O)NCCc2ccc(F)cc2)cc1` (stereo not given), for which the inhibition is -8.62%.

`Cc1ccc(C(=O)Nc2ccc3c(c2)OCCO3)cc1S(=O)(=O)N1CCOCC1`: the inhibition is -15.2%.

On to `Cc1ccc(-n2c(SCC(=O)N3CCC(C(=O)O)CC3)nc3ccccc3c2=O)cc1C`, for which the inhibition is 58.6% (active).

With `CCOC(=O)c1cc2cc(OC)ccc2n1C1CCN(C)CC1`, the inhibition was -7.56%.

As to `c1ccc(-c2noc(-c3cccs3)n2)nc1`, the inhibition is 76.2% (active).

On to `NS(=O)(=O)c1ccc2nc(NC(=O)C3=COCCO3)sc2c1`, for which the inhibition was 24.4%.

On to `CC(C)C(=O)NC(NC(=S)NC1CCS(=O)(=O)C1)C(Cl)(Cl)Cl` (stereo not given), for which the inhibition is 25.4%.

Turning to `CC(=O)c1nc(N2C(=O)C3CC=C(C)CC3C2=O)sc1C` (stereo not given), the inhibition is -2.22%.

Regarding `COc1ccc(-c2ccc(CN3C(CC(C)C)C(=O)N(Cc4cn(CC5CCCCC5)nn4)CCS3(=O)=O)cc2)cc1` (stereo not given), the inhibition is 24.8%.

For `COc1ccc(/C=C/c2noc(-c3ccccc3OC(C)=O)n2)cc1`, the inhibition is 48.5%.

`Cc1ccc(NS(=O)(=O)c2cc3c(cc2Br)NC(=O)CO3)cc1C`: the inhibition was 19.6%.

In the case of `CO/N=C(\C(=O)N[C@@H]1C(=O)N2C(C(=O)O)=C(COC(C)=O)CS[C@H]12)c1csc(N)n1` (stereo in doubt), the inhibition was 15% and 5.82% and -5.11%.

Consider `CCCCCCN1C[C@@H](O)[C@H](n2cc(COC(=O)c3ccccc3)nn2)C[C@@H]1c1ccc(Cl)cc1`, for which the inhibition is 11.1%.

For `CC1CCC(NC(=O)CN(C)S(=O)(=O)c2ccc3c(c2)c(=O)n(C)c(=O)n3C)CC1` (stereo not given), the inhibition is -18.7%.

Turning to `CCOC(=O)c1c(NC(=O)CSc2nccc(=O)[nH]2)sc(C)c1C`, the inhibition was -3.68%.

In the case of `COc1ccc(CCNC(=O)COC(=O)Cc2cc(OC)c(OC)c(OC)c2)cc1`, the inhibition is -9.86%.

For `COc1ccc(-n2nnnc2SCC(=O)NCc2cccs2)cc1`, the inhibition was -2.38%.

On to `CCn1c(SCC(=O)Nc2nc(C)cs2)nnc1C(C)NC(=O)c1ccccc1` (stereo not given), for which the inhibition was -0.58%.

For `O=S1(=O)CC(N2CCN(CCO)CC2)CN1Cc1cn(Cc2cccc(Cl)c2)nn1` (stereo not given), the inhibition is 13.2%.

Consider `O=C(Nc1ccc2c(c1)OCCO2)C1c2ccccc2OCC(=O)N1Cc1ccccn1` (stereo not given), for which the inhibition is -0.53%.

`O=C(Cc1ncc(C(F)(F)F)cc1Cl)Nc1cccc(Br)c1`: the inhibition was 6.6%.

Take `CC1CCN(C(=O)c2cccc(S(=O)(=O)N3CCCc4ccccc43)c2)CC1`: the inhibition is -0.65%.

In the case of `COc1ccc(N/C=C(\C2OC(=O)c3ccccc32)[N+](=O)[O-])cc1` (stereo not given), the inhibition was 9.49%.

For `COC(=O)c1ccc2nc(-c3cccc(Br)c3)c(Cc3ccccc3C(F)(F)F)n2c1`, the inhibition is -11.5%.

As for `O=C(CCC(=O)N1CCN(S(=O)(=O)c2ccc(Cl)cc2)CC1)NCc1cccc(C(F)(F)F)c1`, the inhibition was 57.4% (active).

Regarding `Cc1cc(C)cc(C(=O)OCC(=O)NCCNC(=O)COC(=O)c2cc(C)cc(C)c2)c1`, the inhibition is -2.52%.

Regarding `Cc1cc(Br)ccc1NC(=O)c1cnc(N2CCN(c3ccccn3)CC2)c2ccccc12`, the inhibition was 80.5% (active).

As to `CCCc1ccc(S(=O)(=O)N2CCN(C(=O)c3cc(C)on3)CC2)cc1`, the inhibition was 23.6%.

`COc1ccccc1CNc1nc(Nc2ccccc2Cl)c2sccc2n1`: the inhibition was 61.9% (active).

With `Nc1nc(SCC(=O)Nc2cc(C(F)(F)F)ccc2Cl)[nH]c(=O)c1NC(=O)c1ccco1`, the inhibition is 10%.

As to `Cc1nc(N2CCN(c3ccccn3)CC2)c2c(C)c(C(=O)Nc3ccc(F)cc3)sc2n1`, the inhibition was 18.8%.

Consider `COC(=O)c1cc(NC2c3ccccc3C(=O)N2c2ccc(Cl)cn2)cc(C(=O)OC)c1` (stereo not given), for which the inhibition was -15.2%.

Turning to `Cc1cccc(/C(N)=N/OC(=O)c2ccccc2Cl)c1`, the inhibition was 31.2%.

With `Cc1cccc(NC(=S)NCc2ccc3[nH]c4c(c3c2)CCCC4)c1`, the inhibition was 70.9% (active).

Take `CN(C)c1cccc(NC(=O)c2ccc(-c3ccc(F)c(F)c3)c3ccoc23)c1`: the inhibition was -36.6%.

For `Cc1cc(NS(=O)(=O)c2ccc(NC(=O)c3cccnc3)cc2)nc(C)n1`, the inhibition was 14.2%.

For `CN(Cc1cn(Cc2ccc(C(F)(F)F)cc2)nn1)C1CN(Cc2cn(Cc3ccc(C(F)(F)F)cc3)nn2)S(=O)(=O)C1` (stereo not given), the inhibition is 33.8%.

Turning to `Cc1ccc(Nc2nc(-c3ccc(O)cc3O)cs2)nc1`, the inhibition is -37.9%.

As for `CCN1C[C@@H]2[C@@H]3C(=O)N(C)C(=O)[C@@H]3[C@](C)(C1=O)N2C(=O)c1ccccc1`, the inhibition was 11.5%.

On to `O=C1NC[C@@H](CCCCN2CCN(CCc3ccc(O)cc3)C(=O)C2=O)N(CC2CCCCC2)C1=O`, for which the inhibition is 10.2%.

`Cc1ccc(N2CCN(c3ccc(C)cc3)C2c2ccccn2)cc1`: the inhibition is -16.7%.

In the case of `Cc1nc2nc3c(cn2n1)C(=O)CC(c1ccccc1)C3` (stereo not given), the inhibition is 8.49%.

Regarding `C[C@@H]1CN([C@@H](C)CO)C(=O)CCCn2nncc2CO[C@H]1CN(C)C(=O)Nc1ccc(C(F)(F)F)cc1`, the inhibition was 106% (active).

Regarding `COc1ccc(CCNc2cc(N3CCN(C(=O)c4ccccc4OC)CC3)ccc2[N+](=O)[O-])cc1OC`, the inhibition is 94.3% (active).

As for `Cc1ccc(Cc2c(-c3ccc(C)cc3)nc3c4ccccc4ccn23)cc1`, the inhibition is 57.1% (active).

Take `CCC(Sc1nncn1C)C(=O)Nc1nnc(-c2ccc(Cl)cc2)s1` (stereo not given): the inhibition was 2.15%.

As to `OCCN1CCN(C(=S)c2ccc(-c3ccccc3)cc2)CC1`, the inhibition is 54.4% (active).

`Cc1cccc2sc(N(CCCN(C)C)C(=O)CCS(=O)(=O)c3ccccc3)nc12`: the inhibition was 61.9% (active).

As for `O=C(OC1CCOC1=O)c1cccc(S(=O)(=O)Nc2ccc(F)cc2)c1` (stereo not given), the inhibition is 2.12%.

Source of the values: PubChem BioAssay AID1159606 (Sanford-Burnham Center for Chemical Genomics, 2016).
